Results: PubChem BioAssay (NCATS)
Results filed as inconclusive are left out. Active and inactive are the calls of the source. Unless noted, the call rests on the fitted dose curve; in most records, active means well fitted curve in the direction sought with a large enough effect; inconclusive means small, poorly fitted or top-dose-only effect, or another doubt; inactive means no such curve, though single readings can be large; an effect the other way counts as inactive or inconclusive.

Experiments:
[1] = molecular target: Glucocorticoid receptor (Homo sapiens) (UniProt P04150); experiment: GR-GFP Redistribution (AID 450;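 active means compounds whose dose series gives a full or clear partial fitted curve of increased nuclear translocation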; further: potency means the concentration at half of the fitted maximal effect)
[2] = molecular target: Glucocorticoid receptor (Homo sapiens) (UniProt P04150); experiment: GR-EFC Redistribution (AID 451; calls by dose curve; further: potency means the concentration at half of the fitted maximal effect); conditions: CHO-K1 GR-EFC translocation, beta-gal luminescence, 2 h
Method in brief: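 CHO-K1 cells expressing nuclear EA and GR-ED fragments of b-gal; compounds titrated up to 46 uM final, 2 h at 37 C. GR nuclear translocation read as complemented b-gal luminescence after 1 h RT detection.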

[3] = molecular target: ATP-dependent 6-phosphofructokinase (Trypanosoma brucei brucei) (UniProt O15648); experiment: qHTS Assay to Find Inhibitors of T. brucei phosphofructokinase: hit validation (AID 492961); further: on the % scale 0 is the no-effect control and ±100 the full control effect
Method in brief: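 Luminescence from ADP-Glo reports ADP generated as T. brucei PFK (1.25 nM) phosphorylates 0.5 mM fructose-6-phosphate using 0.1 mM ATP. Reactions ran 45 min at room temperature, pH 8.0.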

[4] = molecular target: DNA dC->dU-editing enzyme APOBEC-3G (Homo sapiens) (UniProt Q9HC16); experiment: qHTS for inhibitors of Vif-A3G interactions: Validation (AID 588379); further: 0% is about no effect
Method in brief: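 HeLa cells stably expressing Vif and A3G-eYFP, 700 cells/well, incubated overnight at 37 deg C, then exposed to compound overnight at 37 deg C. Inhibition of Vif-mediated degradation read as increased yellow fluorescence (Ex 488/Em 500-530) by laser-scanning cytometry.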

[5] = molecular target: Luciferin 4-monooxygenase (Photinus pyralis) (UniProt P08659); experiment: Biochemical firefly luciferase enzyme assay for NPC (AID 624030);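 further: purified P. pyralis luciferase at 10 nM with luciferin and ATP substrate; 0% = DMSO and -100% = full luciferase inhibition by PTC124 control; nearly all actives have a fitted effect of over 70% in size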
Method in brief: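 Purified P. pyralis luciferase at 10 nM in 50 mM Tris Acetate (final), luminescence read within 5 minutes of enzyme addition to compounds. Activity normalised to PTC124 versus DMSO; concentration-response curves classed by r2, magnitude and activity.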

[6] = S16 Schwann cell viability assay (CellTiter-Glo assay) (AID 624031);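 further: cellular ATP luminescence as a viability measure; plate controls were DMSO-treated cells for no effect and cell-free wells for full effect; nearly all actives have a fitted effect of over 70% in size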
Method in brief: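 Native S16 rat Schwann cells in DMEM/10% FBS without phenol red were incubated overnight, then exposed to compounds for 24 h at 37 °C/5% CO2. Viability was read as ATP luminescence (CellTiter-Glo), normalized to no-cell wells and DMSO (0%).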

[7] = S16 Schwann cell PMP22 intronic element firefly luciferase assay (AID 624032);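 further: plate controls were DMSO for no effect and PTC124 positive control mean for full effect; nearly all actives have a fitted effect of over 30% in size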
Method in brief: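 Rat S16 Schwann cells stably carrying firefly luciferase driven by a PMP22 intronic element, in 10% FBS, treated 24 h at 37 C. ONE-Glo luminescence normalized to PTC124 control and DMSO (0%); curves classed by r2, magnitude and activity.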

[8] = S16 Schwann cell PMP22 intronic element beta-lactamase assay (AID 624044; calls by dose curve;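 further: 0% = DMSO and -100% = potassium clavulanate positive control; nearly all actives have a fitted effect of over 15% in size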); conditions: S16 rat Schwann cells, PMP22 element beta-lactamase FRET, 24 h; ratio activity, negative = inhibition: at 38.3 µM (top of the series)
Method in brief: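 Rat S16 Schwann cells with beta-Lac driven by a PMP22 intronic element, compound-treated 24 h at 37 °C. LiveBLAzer FRET B/G read: 460 nm normalized to potassium clavulanate vs DMSO; 535 nm FRET as viability; concentration-effect curves classified.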

[9] = qHTS profiling for inhibitors of Plasmodium falciparum proliferation (AID 504749); further: nearly all actives have a fitted effect of over 60% in size; further: potency means the concentration at half of the fitted maximal effect;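 on activity, negative = inhibition: 0% = DMSO vehicle and full inhibition = artemisinin control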; conditions: P. falciparum in erythrocytes, SYBR Green DNA, 72 h, at 28.7 µM (top of the series)
Method in brief: (§1)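 P. falciparum-infected erythrocytes (0.3% parasitemia, 2.5% hematocrit) incubated with compound 72 h at 37 C, 5% CO2. Parasite DNA detected by SYBR Green after lysis, overnight at room temperature; normalised to 0.29 uM artemisinin and DMSO.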

3D7 = experiment: as above; conditions: P. falciparum in erythrocytes, SYBR Green DNA, 72 h; series mostly up to 28.7 µM
Method in brief: as §1

C2A = experiment: as above; conditions: P. falciparum in erythrocytes, SYBR Green DNA, 72 h; series mostly up to 28.7 µM
Method in brief: as §1

CP191 = experiment: as above; conditions: P. falciparum in erythrocytes, SYBR Green DNA, 72 h; series mostly up to 28.7 µM
Method in brief: as §1

CP192 = experiment: as above; conditions: P. falciparum in erythrocytes, SYBR Green DNA, 72 h; series mostly up to 28.7 µM
Method in brief: as §1

CP217 = experiment: as above; conditions: P. falciparum in erythrocytes, SYBR Green DNA, 72 h; series mostly up to 28.7 µM
Method in brief: as §1

CP237 = experiment: as above; conditions: P. falciparum in erythrocytes, SYBR Green DNA, 72 h; series mostly up to 28.7 µM
Method in brief: as §1

CP250 = experiment: as above; conditions: P. falciparum in erythrocytes, SYBR Green DNA, 72 h; series mostly up to 28.7 µM
Method in brief: as §1

CP256 = experiment: as above; conditions: P. falciparum in erythrocytes, SYBR Green DNA, 72 h; series mostly up to 28.7 µM
Method in brief: as §1

CP262 = experiment: as above; conditions: P. falciparum in erythrocytes, SYBR Green DNA, 72 h; series mostly up to 28.7 µM
Method in brief: as §1

CP268 = experiment: as above; conditions: P. falciparum in erythrocytes, SYBR Green DNA, 72 h; series mostly up to 28.7 µM
Method in brief: as §1

CP269 = experiment: as above; conditions: P. falciparum in erythrocytes, SYBR Green DNA, 72 h; series mostly up to 28.7 µM
Method in brief: as §1

CP297 = experiment: as above; conditions: P. falciparum in erythrocytes, SYBR Green DNA, 72 h; series mostly up to 28.7 µM
Method in brief: as §1

CP315 = experiment: as above; conditions: P. falciparum in erythrocytes, SYBR Green DNA, 72 h; series mostly up to 28.7 µM
Method in brief: as §1

CP329 = experiment: as above; conditions: P. falciparum in erythrocytes, SYBR Green DNA, 72 h; series mostly up to 28.7 µM
Method in brief: as §1

DIV14 = experiment: as above; conditions: P. falciparum in erythrocytes, SYBR Green DNA, 72 h; series mostly up to 28.7 µM
Method in brief: as §1

DIV17 = experiment: as above; conditions: P. falciparum in erythrocytes, SYBR Green DNA, 72 h; series mostly up to 28.7 µM
Method in brief: as §1

Dd2 = experiment: as above; conditions: P. falciparum in erythrocytes, SYBR Green DNA, 72 h; series mostly up to 28.7 µM
Method in brief: as §1

ECU = experiment: as above; conditions: P. falciparum in erythrocytes, SYBR Green DNA, 72 h; series mostly up to 28.7 µM
Method in brief: as §1

FAB9 = experiment: as above; conditions: P. falciparum in erythrocytes, SYBR Green DNA, 72 h; series mostly up to 28.7 µM
Method in brief: as §1

GB4 = experiment: as above; conditions: P. falciparum in erythrocytes, SYBR Green DNA, 72 h; series mostly up to 28.7 µM
Method in brief: as §1

HB3 = experiment: as above; conditions: P. falciparum in erythrocytes, SYBR Green DNA, 72 h; series mostly up to 28.7 µM
Method in brief: as §1

JCK = experiment: as above; conditions: P. falciparum in erythrocytes, SYBR Green DNA, 72 h; series mostly up to 28.7 µM
Method in brief: as §1

PAD = experiment: as above; conditions: P. falciparum in erythrocytes, SYBR Green DNA, 72 h; series mostly up to 28.7 µM
Method in brief: as §1

PC49 = experiment: as above; conditions: P. falciparum in erythrocytes, SYBR Green DNA, 72 h; series mostly up to 28.7 µM
Method in brief: as §1

TAB113 = experiment: as above; conditions: P. falciparum in erythrocytes, SYBR Green DNA, 72 h; series mostly up to 28.7 µM
Method in brief: as §1

W2 = experiment: as above; conditions: P. falciparum in erythrocytes, SYBR Green DNA, 72 h; series mostly up to 28.7 µM
Method in brief: as §1

Glucocorticoid receptor (Homo sapiens), sequence (P04150 whole entry, looked up, the tested form may be a part): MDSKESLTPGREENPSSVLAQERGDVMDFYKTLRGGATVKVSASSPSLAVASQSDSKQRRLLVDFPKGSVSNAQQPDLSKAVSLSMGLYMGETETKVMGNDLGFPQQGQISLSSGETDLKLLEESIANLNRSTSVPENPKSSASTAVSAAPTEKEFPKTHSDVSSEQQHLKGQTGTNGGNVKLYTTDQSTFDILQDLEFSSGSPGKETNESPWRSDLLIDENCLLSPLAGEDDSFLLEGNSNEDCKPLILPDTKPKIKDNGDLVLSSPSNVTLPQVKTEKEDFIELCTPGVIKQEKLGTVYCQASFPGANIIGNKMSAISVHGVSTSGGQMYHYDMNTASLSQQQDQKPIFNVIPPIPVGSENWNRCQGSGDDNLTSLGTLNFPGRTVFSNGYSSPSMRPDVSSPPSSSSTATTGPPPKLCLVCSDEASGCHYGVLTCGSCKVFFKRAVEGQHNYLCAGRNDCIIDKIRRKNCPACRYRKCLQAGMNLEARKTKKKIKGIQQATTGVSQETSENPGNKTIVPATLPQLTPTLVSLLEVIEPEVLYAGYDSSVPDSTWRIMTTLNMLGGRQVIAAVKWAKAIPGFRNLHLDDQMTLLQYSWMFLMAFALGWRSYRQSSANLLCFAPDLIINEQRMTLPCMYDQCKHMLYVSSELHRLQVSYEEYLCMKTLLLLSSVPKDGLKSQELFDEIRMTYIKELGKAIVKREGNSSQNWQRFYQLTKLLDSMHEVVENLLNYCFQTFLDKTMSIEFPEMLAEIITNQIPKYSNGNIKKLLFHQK
DNA dC->dU-editing enzyme APOBEC-3G (Homo sapiens), sequence (Q9HC16 whole entry, looked up): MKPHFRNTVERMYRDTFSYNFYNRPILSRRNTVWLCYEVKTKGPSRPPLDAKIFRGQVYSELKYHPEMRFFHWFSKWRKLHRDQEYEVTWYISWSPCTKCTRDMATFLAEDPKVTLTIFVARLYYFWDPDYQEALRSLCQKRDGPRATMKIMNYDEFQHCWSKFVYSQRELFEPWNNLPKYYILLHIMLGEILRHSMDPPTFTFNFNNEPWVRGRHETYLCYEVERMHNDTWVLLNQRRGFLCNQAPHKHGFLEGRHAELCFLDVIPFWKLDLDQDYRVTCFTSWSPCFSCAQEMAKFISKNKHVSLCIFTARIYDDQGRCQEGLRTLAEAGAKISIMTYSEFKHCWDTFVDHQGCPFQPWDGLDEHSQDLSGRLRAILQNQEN
ATP-dependent 6-phosphofructokinase (Trypanosoma brucei brucei), sequence (O15648 whole entry, looked up): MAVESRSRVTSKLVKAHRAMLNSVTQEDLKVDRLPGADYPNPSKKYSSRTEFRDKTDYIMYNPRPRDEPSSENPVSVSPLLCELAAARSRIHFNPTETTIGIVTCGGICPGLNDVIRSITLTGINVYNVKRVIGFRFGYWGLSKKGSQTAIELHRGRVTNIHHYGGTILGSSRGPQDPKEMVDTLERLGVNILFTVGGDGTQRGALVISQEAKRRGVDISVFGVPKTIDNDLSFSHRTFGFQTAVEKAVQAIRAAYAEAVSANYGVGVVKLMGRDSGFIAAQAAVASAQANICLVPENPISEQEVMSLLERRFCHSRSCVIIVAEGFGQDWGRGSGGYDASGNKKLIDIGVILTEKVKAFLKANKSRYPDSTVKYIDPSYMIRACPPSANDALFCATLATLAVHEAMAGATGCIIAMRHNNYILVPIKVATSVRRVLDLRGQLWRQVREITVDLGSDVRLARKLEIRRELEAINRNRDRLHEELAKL
Luciferin 4-monooxygenase (Photinus pyralis), sequence (P08659 whole entry, looked up): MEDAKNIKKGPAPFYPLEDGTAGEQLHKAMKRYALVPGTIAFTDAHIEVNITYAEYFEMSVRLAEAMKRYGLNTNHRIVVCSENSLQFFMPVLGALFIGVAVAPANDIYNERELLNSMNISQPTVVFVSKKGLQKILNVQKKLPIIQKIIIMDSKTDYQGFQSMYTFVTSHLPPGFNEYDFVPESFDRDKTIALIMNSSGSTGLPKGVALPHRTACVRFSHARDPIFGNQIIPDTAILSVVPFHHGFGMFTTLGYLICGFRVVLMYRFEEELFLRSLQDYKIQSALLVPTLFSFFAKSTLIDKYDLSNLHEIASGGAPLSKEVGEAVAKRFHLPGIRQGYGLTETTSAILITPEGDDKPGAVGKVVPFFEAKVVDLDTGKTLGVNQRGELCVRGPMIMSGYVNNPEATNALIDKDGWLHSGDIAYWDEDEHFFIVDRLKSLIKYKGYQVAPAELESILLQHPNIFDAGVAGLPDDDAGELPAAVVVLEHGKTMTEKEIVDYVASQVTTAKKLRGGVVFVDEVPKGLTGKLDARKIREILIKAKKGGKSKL

C[C@@](Cc1ccccc1)(NC(=O)CN)c1ccccc1
inactive: Potency [1] > 46 µM | Potency [2] > 46 µM | Potency [3] | outcome [4] | Potency [5] | Potency [6] | Potency [7] | Potency [8] | activity, negative = inhibition ([9]; parasite line A) 17.9% | activity, negative = inhibition ([9]; parasite line B) 2.96% | Potency (3D7) | Potency (C2A) | Potency (CP191) | Potency (CP192) | Potency (CP217) | Potency (CP250) | Potency (CP256) | Potency (CP262) | Potency (CP268) | Potency (CP269) | Potency (CP315) | Potency (CP329) | Potency (ECU) | Potency (FAB9) | Potency (HB3) | Potency (JCK) | Potency (PAD) | Potency (TAB113)
active: Potency (CP237) 5.62 µM | Potency (CP297) 9.53 µM | Potency (DIV14) 3.79 µM | Potency (DIV17) 4.78 µM | Potency (Dd2) 12.6 µM | Potency (GB4) 8.49 µM | Potency (PC49) 3.55 µM | Potency (W2) 3.79 µM
